Activity calls are given as the source filed them.
Legend:
[1] = binders of probe aFSTL3 on microarray, primary screen, stem cell growth factor project, biochemical, small-molecule microarray, fluorescence 635/667 (AID 1064); conditions: higher = more signal;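 further: measures binding of the biotinylated anti-FSTL3 antibody to printed compounds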
[2] = binders from COS7 lysate, DM2A8 probe, primary screen, torsin A project, cell lysate, small-molecule microarray, fluorescence 635/667 (AID 1065); conditions: higher = more signal, COS7 lysate expressing mutant human TOR1A
[3] = binders of probe aFGF2 on microarray, primary screen, stem cell growth factor project, biochemical, small-molecule microarray, fluorescence 635/667 (AID 1067); conditions: higher = more signal;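 further: measures binding of biotinylated aFGF2 protein to printed compounds on slides; z-score merges feature fluorescence and signal-to-noise across triplicate slides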
[4] = binders of probe aFGF10 on microarray, primary screen, stem cell growth factor project, biochemical, small-molecule microarray, fluorescence 635/667 (AID 1071); conditions: higher = more signal;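 further: score merges 667 nm spot intensity and signal to noise from triplicate slides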
[5] = molecular target: Neurogenic locus notch homolog protein 2 (Homo sapiens) (UniProt Q04721); test: Notch2 binders on small-molecule microarrays, primary screen, biochemical, small-molecule microarray, 635 nm fluorescence, stem cell growth factors (AID 1073); conditions: Notch2 binding, higher = more signal
Neurogenic locus notch homolog protein 2 (Homo sapiens), sequence (Q04721 whole entry, looked up, canonical isoform): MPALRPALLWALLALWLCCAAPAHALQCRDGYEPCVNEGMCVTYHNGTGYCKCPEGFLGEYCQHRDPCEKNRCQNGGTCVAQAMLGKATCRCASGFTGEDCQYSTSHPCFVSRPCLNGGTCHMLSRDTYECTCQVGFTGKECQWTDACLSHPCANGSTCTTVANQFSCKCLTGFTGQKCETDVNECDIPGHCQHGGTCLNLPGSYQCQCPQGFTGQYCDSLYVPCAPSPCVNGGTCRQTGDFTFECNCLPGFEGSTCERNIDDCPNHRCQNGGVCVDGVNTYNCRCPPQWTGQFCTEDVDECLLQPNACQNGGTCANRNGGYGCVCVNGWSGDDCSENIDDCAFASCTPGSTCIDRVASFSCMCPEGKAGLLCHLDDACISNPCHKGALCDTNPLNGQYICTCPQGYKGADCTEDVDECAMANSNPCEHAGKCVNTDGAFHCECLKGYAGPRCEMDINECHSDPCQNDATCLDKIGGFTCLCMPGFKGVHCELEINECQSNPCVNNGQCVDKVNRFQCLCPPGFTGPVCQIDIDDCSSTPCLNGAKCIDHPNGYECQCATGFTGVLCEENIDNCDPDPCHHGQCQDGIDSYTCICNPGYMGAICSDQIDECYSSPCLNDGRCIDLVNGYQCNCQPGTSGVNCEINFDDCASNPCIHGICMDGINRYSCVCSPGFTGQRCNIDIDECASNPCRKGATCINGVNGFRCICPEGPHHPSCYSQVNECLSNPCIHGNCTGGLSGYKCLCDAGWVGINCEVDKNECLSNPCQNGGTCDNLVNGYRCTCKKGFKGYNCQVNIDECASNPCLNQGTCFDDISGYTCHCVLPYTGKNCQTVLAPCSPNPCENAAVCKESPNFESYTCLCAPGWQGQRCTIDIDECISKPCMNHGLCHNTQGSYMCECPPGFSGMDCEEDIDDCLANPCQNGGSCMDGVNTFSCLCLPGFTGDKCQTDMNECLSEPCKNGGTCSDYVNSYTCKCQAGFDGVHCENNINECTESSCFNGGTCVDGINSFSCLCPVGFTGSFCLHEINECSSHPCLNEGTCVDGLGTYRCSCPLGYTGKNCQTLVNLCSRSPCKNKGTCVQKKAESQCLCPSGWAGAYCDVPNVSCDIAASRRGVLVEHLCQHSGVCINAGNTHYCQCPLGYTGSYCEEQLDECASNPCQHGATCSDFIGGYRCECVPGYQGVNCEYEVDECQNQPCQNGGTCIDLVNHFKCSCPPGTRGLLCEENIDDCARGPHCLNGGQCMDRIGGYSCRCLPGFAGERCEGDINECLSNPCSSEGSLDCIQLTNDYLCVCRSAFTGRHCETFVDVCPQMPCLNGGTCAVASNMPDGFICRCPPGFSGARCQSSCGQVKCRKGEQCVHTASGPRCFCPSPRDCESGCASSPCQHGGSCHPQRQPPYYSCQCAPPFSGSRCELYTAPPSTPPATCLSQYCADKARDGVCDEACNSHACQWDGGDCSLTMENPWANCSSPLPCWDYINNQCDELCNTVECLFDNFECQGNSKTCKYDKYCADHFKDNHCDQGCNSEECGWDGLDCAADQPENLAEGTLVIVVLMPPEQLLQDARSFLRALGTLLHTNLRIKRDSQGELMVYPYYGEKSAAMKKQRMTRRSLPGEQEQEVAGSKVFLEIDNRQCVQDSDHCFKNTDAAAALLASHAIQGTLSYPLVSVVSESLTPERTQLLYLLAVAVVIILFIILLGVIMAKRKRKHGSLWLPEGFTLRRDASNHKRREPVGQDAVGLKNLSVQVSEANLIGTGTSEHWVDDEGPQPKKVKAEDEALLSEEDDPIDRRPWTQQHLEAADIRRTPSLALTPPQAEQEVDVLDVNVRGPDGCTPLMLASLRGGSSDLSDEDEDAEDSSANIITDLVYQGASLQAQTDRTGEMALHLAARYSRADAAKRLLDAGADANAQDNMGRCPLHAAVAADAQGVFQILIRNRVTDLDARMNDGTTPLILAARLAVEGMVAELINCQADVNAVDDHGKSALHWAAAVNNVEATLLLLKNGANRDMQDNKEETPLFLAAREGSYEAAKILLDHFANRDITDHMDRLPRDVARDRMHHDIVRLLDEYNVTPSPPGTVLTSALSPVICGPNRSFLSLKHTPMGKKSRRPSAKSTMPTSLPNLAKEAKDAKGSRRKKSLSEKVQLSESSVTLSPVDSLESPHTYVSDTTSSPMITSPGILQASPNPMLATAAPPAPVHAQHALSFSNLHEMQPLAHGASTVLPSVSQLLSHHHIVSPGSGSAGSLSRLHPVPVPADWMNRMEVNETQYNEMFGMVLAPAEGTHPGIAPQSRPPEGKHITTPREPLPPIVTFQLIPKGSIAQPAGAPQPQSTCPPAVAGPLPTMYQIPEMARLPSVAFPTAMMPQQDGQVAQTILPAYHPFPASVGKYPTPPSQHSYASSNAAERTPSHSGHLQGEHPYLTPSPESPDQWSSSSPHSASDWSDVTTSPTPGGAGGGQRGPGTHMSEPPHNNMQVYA

[6] = molecular target: Pro-neuregulin-1, membrane-bound isoform (Homo sapiens) (UniProt Q02297); test: NRG1 binders on small-molecule microarrays, primary screen, psychiatric disease protein project, biochemical, small-molecule microarray, fluorescence 635/667 (AID 1075); conditions: NRG1 binding, 635 nm fluorescence, higher = more signal;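 further: score combines 667 nm spot fluorescence with signal to noise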
Pro-neuregulin-1, membrane-bound isoform (Homo sapiens), sequence (Q02297 whole entry, looked up, the tested form may be a part, canonical isoform): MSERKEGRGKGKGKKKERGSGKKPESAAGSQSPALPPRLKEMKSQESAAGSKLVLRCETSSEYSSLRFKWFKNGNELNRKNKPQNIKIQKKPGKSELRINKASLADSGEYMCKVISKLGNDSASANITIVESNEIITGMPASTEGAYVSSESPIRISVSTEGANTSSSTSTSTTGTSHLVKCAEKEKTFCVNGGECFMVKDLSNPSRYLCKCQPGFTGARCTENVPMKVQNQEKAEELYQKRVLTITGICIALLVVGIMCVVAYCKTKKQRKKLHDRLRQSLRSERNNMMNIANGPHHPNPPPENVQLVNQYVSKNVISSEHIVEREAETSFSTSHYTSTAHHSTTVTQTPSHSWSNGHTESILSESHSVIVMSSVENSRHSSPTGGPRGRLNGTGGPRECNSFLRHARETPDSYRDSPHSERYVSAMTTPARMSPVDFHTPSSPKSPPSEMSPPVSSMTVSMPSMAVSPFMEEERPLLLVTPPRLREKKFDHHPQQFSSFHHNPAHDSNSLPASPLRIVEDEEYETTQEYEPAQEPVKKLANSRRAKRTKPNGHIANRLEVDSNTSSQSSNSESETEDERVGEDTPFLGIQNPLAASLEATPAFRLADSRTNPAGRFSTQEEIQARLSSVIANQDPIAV

[7] = test system: Neuregulin-1 EGF-like domain; test: binders of neuregulin-1 EGF-like domain, primary screen, biochemical, small-molecule microarray, 635 nm fluorescence (AID 1081); conditions: small-molecule microarray binding, higher = more signal;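 further: binding of the protein to compounds printed on small-molecule microarray slides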
[8] = FRG1 promoter luciferase signal modulators, primary screen, FRG1 inhibition for FSHD, cell-based, C2C12 myotubes, firefly/Renilla luciferase, luminescence (AID 1084); conditions: higher = more signal, called active from +8 up or from −8 down
[9] = binders of probe aFST on microarray, primary screen, stem cell growth factor project, biochemical, small-molecule microarray, fluorescence 635/667 (AID 1086); conditions: higher = more signal;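 further: score merges 667 nm fluorescence with signal-to-noise of each printed compound spot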
[10] = binders of probe aHhip on microarray, primary screen, stem cell growth factor project, biochemical, small-molecule microarray, fluorescence 635/667 (AID 1087); conditions: higher = more signal;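 further: score merges spot fluorescence at 667nm with spot signal to noise ratio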
[11] = test system: PRMT1 (protein arginine N-methyltransferase 1); test: PRMT1 binders on small-molecule microarrays, primary screen, biochemical, small-molecule microarray, 635 nm fluorescence (AID 1088); conditions: small-molecule microarray binding, higher = more signal;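 further: binding of Prmt1 protein to compounds spotted on small-molecule microarray slides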
[12] = yeast growth modulation, basal conditions, primary screen, YJM789 clinical isolate, OD600, 24 h (AID 1089);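 further: growth of clinical yeast isolate S. cerevisiae YJM 789 seeded 1000 cells per well; test concentration not given here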; conditions: S. cerevisiae YJM789 growth, higher = more signal, called active from +8 up or from −8 down
[13] = fission yeast growth modulation, primary screen, strain 972, OD600, 24 h, no modulator (AID 1090);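 further: basal condition with compound alone and no growth modifier present; test concentration not given here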; conditions: S. pombe 972 growth, higher = more signal, called active from +8 up or from −8 down
[14] = S. cerevisiae growth modulation with rapamycin, primary screen, strain BY4716, OD600, 96 h (AID 1091); conditions: higher = more signal, called active from +8 up or from −8 down; further: test concentration not given here
[15] = molecular target: Torsin-1A-interacting protein 2 (Homo sapiens) (UniProt Q8NFQ8); test: LULL1 binders on small-molecule microarray, primary screen, cell lysate, human LULL1 lysate, 635/667 nm fluorescence (AID 1092); conditions: hLULL1 lysate binding, 635 nm fluorescence, higher = more signal;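 further: probe is lysate of COS7 cells overexpressing human LULL1; score merges per-feature 667 nm fluorescence with signal-to-noise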
Torsin-1A-interacting protein 2 (Homo sapiens), sequence (Q8NFQ8 whole entry, looked up): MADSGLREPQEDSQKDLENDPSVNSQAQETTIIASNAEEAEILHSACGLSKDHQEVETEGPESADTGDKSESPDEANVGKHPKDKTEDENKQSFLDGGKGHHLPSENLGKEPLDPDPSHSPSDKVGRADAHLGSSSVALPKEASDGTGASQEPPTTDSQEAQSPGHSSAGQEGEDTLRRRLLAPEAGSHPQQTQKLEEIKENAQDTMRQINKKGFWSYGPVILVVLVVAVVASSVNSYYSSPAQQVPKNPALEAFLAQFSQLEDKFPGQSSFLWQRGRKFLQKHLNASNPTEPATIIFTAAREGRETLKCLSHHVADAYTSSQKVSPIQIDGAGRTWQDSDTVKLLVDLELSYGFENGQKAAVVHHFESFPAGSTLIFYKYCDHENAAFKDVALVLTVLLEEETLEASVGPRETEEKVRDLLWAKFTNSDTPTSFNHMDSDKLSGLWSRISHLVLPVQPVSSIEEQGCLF

[16] = E. coli growth modulation, two-sided OD650, primary screen, E. coli filamentation project, strain DRC41, 24 h (AID 1093); conditions: OD650, 24 h, higher = more signal, called active from +8 up or from −8 down;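 further: MC1000 strain lacking acrAB efflux and sulA so SOS filamentation is blocked; test concentration not given here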
[17] = small-molecule microarray binders of probe aLefty2, primary screen, biochemical, biotinylated probe, 635/667 nm fluorescence (AID 1094); conditions: higher = more signal;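 further: score merges spot fluorescence near 667 nm with spot signal-to-noise ratio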
[18] = test system: Noggin (protein binding on small-molecule microarray); test: Noggin binders on small-molecule microarray, primary screen, biochemical, 635/667 nm fluorescence (AID 1095); conditions: 635 nm fluorescence, higher = more signal;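 further: score merges 667 nm feature fluorescence with signal to noise over triplicate slides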
[19] = molecular target: Neurogenic locus notch homolog protein 3 (Homo sapiens) (UniProt Q9UM47); test: NOTCH3 binders on small-molecule microarray, primary screen, biochemical, 635/667 nm fluorescence (AID 1096); conditions: NOTCH3 binding, 635 nm fluorescence, higher = more signal
[20] = small-molecule microarray binders of probe aEGFR, primary screen, biochemical, biotinylated probe, 635/667 nm fluorescence (AID 1097); conditions: higher = more signal;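 further: probe is a biotinylated anti-EGFR antibody binding compounds printed on slides; score combines fluorescence near 667 nm and signal to noise of each spot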

Compound | composite z-score [1] | composite z-score [2] | composite z-score [3] | composite z-score [4] | composite z-score [5] | composite z-score [6] | composite z-score [7] | z-score [8] | composite z-score [9] | composite z-score [10] | composite z-score [11] | z-score [12] | z-score [13] | z-score [14] | composite z-score [15] | z-score [16] | composite z-score [17] | composite z-score [18] | composite z-score [19] | composite z-score [20]
O=C1[C@H]2C=C(I)[C@H](C[C@@H]2OCCCCCCO)[C@@]12CO2 | -0.123 | 0.249 | -0.169 | 0.0956 | 1.01 | -0.715 | -0.175 | 0.622 (inactive) | -0.132 | -0.183 | -0.134 | -1.5 (inactive) | -2.19 (inactive) | -0.384 (inactive) | -0.505 | -1.05 (inactive) | -0.121 | 0.263 | 1.13 | -0.133
O=C(O)[C@H](Cc1ccccc1)n1cc(C2(O)CCCCC2)nn1 | -0.44 | 0.444 | -0.103 | 0.262 | -0.0666 | 0.0741 | 0.993 | 1.64 (inactive) | 0.163 | -0.0645 | 0.499 | -0.418 (inactive) | 0.255 (inactive) | -0.444 (inactive) | 1.71 | -1.15 (inactive) | -0.137 | 0.392 | 0.541 | -0.0211
CC(=O)NCCCC[C@@H]1NC(=O)[C@H]2C[C@@H](C(=O)NCCCCCCNC(=O)CS)[C@@H](c3cccc(OCCO)c3)N2C1=O | 0.419 | 0.611 | 0.0252 | 0.492 | -0.681 | 0.465 | 1.42 | 0.799 (inactive) | -0.0535 | -0.0618 | 1.56 | 0.828 (inactive) | 0.257 (inactive) | 1.28 (inactive) | 2.65 | -0.488 (inactive) | -0.0187 | 0.153 | 0.846 | -0.123
COCCCN1C(=O)[C@@]2(c3ccc([N+](=O)[O-])cc3)CC(=O)N(CC34CC5CC(CC(C5)C3)C4)[C@@H]2c2ccc(CO)cc21 | -0.145 | -0.104 | -0.0952 | 0.0256 | -0.345 | 0.0024 | 1.05 | -0.748 (inactive) | -0.19 | 0.312 | 1.27 | 0.222 (inactive) | 0.432 (inactive) | -1.33 (inactive) | 2.07 | -0.0011 (inactive) | -0.159 | 0.432 | -0.182 | -0.115
CC(C)C(=C=CC[C@H](O)c1ccccc1OCCO)C[C@H](O)COCc1ccccc1 | -0.322 | -0.0849 | -0.136 | 0.483 | -0.284 | 0.294 | 0.767 | -0.843 (inactive) | -0.064 | -0.0994 | 0.251 | -0.024 (inactive) | -1.26 (inactive) | -0.501 (inactive) | 2.8 | -0.0543 (inactive) | -0.187 | -0.0604 | -0.287 | -0.13
C[C@@H]1NC(=O)C([C@@H](C)OCc2ccccc2)NC(=O)[C@@]23C(=O)N[C@@H](Cc4ccccc4)C2[C@H](C)[C@@]2(C)O[C@H]2C3/C=C/C/C=C\CNC1=O (stereo not given in full) | -0.439 | -0.328 | -0.0578 | 0.341 | -0.0879 | 0.671 | 0.503 | -0.116 (inactive) | -0.502 | -0.236 | -0.448 | 0.35 (inactive) | -0.258 (inactive) | 0.186 (inactive) | -0.327 | -1.07 (inactive) | -0.205 | -0.0322 | 0.177 | -0.109
COC(=O)[C@@]1(Cc2ccc(F)cc2)[C@H]2c3cc(C(=O)N(C)C)n(C)c3C[C@H]2CN1C(=O)c1ccccc1 | -0.187 | -0.609 | 0.0364 | 1.08 | 1.58 | 1.12 | 1.16 | 0.736 (inactive) | 0.229 | 0.0677 | -0.97 | 0.0108 (inactive) | 0.476 (inactive) | 0.08 (inactive) | 2.54 | -0.339 (inactive) | 0.519 | -0.608 | 0.381 | 0.383
O=C1O[C@@H](c2ccccc2)[C@@H](c2ccccc2)N2[C@@H](c3ccc(OCCO)cc3)[C@]3(C(=O)Nc4ccc(C#CC5(O)CCCCCC5)cc43)[C@@H](C(=O)Nc3nc4ccccc4s3)[C@H]12 | -0.017 | 1.17 | 0.0649 | 0.517 | 1.46 | 1.51 | 1.24 | 2.48 (inactive) | 0.397 | 0.113 | 1.55 | 2.44 (inactive) | 1.19 (inactive) | 2.78 (inactive) | 2.96 | 0.799 (inactive) | 0.0769 | 1.18 | 1.07 | 0.191
O=C1C2C=CC(C(O)c3ccc([N+](=O)[O-])cc3)N(Nc3ccccc3F)C2C(=O)N1c1ccccc1 (stereo not given) | 0.484 | 0.173 | -0.0172 | 0.438 | 1.12 | 1.6 | 1.29 | -0.101 (inactive) | 0.883 | -0.163 | 0.67 | 0.213 (inactive) | 0.619 (inactive) | 1.05 (inactive) | 1.87 | -0.774 (inactive) | 0.296 | -0.316 | 0.98 | -0.0278
COCCOC(=O)N1C(=O)[C@@]2(c3cc(C#CCC(C(=O)OC)C(=O)OC)ccc31)[C@H](C(=O)Nc1nc3ccccc3s1)[C@H]1C(=O)O[C@H](c3ccccc3)[C@H](c3ccccc3)N1[C@@H]2c1ccc(OCCO)cc1 | 0.357 | 0.773 | 0.224 | 0.81 | 1.22 | 0.166 | 1.23 | 4.17 (inactive) | 0.853 | -0.0699 | 1.54 | 1.74 (inactive) | 0.657 (inactive) | 2.14 (inactive) | 1.43 | 1.43 (inactive) | 0.483 | 1.89 | 1.05 | 0.232
O=C1OCCC=C[C@H]2OC34C=CCN(c5ccc6ccccc6c5)C(=O)[C@H]3N(CCO)C(=O)[C@@H]4C12 (stereo not given in full) | -0.562 | -0.171 | -0.119 | -0.175 | -0.397 | -0.863 | 0.464 | 0.149 (inactive) | -0.847 | -0.672 | -0.3 | -0.735 (inactive) | -0.737 (inactive) | -0.171 (inactive) | -0.686 | -0.021 (inactive) | -0.314 | -0.251 | 0.301 | -0.0353
